Screen size: about 59,000 compounds; about 30 (0.05%) were called active. No stated cut-off is given here; in the data, active means max dye-equivalent concentration above about 11 nM; inconclusive means between about 1.1 nM and that limit; inactive means weaker than that. The sample as a whole holds a higher share of actives than the screen did.
Experiment: qHTS Assay for Spectroscopic Profiling in Rhodamine Spectral Region
Conditions: Rhodamine-region fluorescence, 547/598 nm, Tris buffer; active compounds read high
Text: NIH Molecular Libraries Screening Centers Network [MLSCN] NIH Chemical Genomics Center [NCGC] […] Occasionally, the artifactual effect may originate from the compound#s own spectral or other biophysical properties which generally tend to track its assay concentration. Pre-screening/profiling the library with respect to the compounds# spectral properties should help one exclude false positives early on. While the most informative fluorescent profiling data set is obtained by performing a full excitation and emission scan of each well by using a monochromator-based plate reader, such an approach is practical only on a very limited scale as scanning each well requires long time. An alternative approach, applied here, is to perform plate reader scans using selected excitation and emission wavelength pairs to generate a multidimensional relational database that correlates compound concentration and the respective relative fluorescence intensity at a given wavelength set. A standard curve of rhodamine present on each plate as six-point concentration series, was used to compute a normalized fluorescence response, termed dye-equivalent concentration, for each compound at each concentration.
NCGC Assay Protocol Summary: Buffer: 100 mM Tris buffer, pH 8.0 Dye standard plate: The wells in columns 1 through 4 of a Kalypsys polypropylene 1536-well compound plate were filled with standard solutions of fluorophore corresponding to the spectral region of interest. Solutions of rhodamine were placed in the following wells: E1, F1: 3 mM, E2, F2: 300 uM, E3, F3: 30 uM, E4, F4: zero (DMSO), G1, H1: 3 uM, G2, H2: […], G3, H3: 300 nM, G4, H4: zero (DMSO). Assay Steps: Six uL of buffer were dispensed to 1536-well Greiner black plates. Compounds and dye standards (23 nL) were transferred via Kalypsys PinTool. The plates were incubated for 15 min at room temperature, and then read on ViewLux (Perkin-Elmer) High-throughput CCD imager using 547 nm and 598 nm excitation and emission filter set. Keywords: NIH Roadmap, MLSCN, MLI, MLSMR, qHTS, NCGC, Rhodamine , Fluorescent Profiling.

Structure (SMILES) | max dye-equivalent concentration
CN(c1ccc(C(=O)N2CCc3ccccc3C2)cc1)S(C)(=O)=O | inactive
C/C(=N\O)C1(C)N(O)C(C)(C)C(c2ccc(Br)cc2)=[N+]1[O-] (stereo not given) | inactive
O=C1OC(NC(=O)c2ccccc2)C(N2CCOCC2)=C1Cl (stereo not given) | inactive
COc1ccccc1C(=O)N1CCNC(=O)C1CC(=O)Nc1ccc(Cl)cc1 (stereo not given) | inactive
Cn1c(=O)c2c(nc(N3CCCCCC3)n2CC(O)COc2ccc(Cl)cc2)n(C)c1=O (stereo not given) | inactive
CCOc1ccc(NCCC(=O)c2ccc3c(c2)OCO3)cc1 | inactive
O=C(CSc1nnc(-c2ccc(NS(=O)(=O)c3ccccc3)cc2)o1)NCC1CCCO1 (stereo not given) | inactive
COc1ccc(Cl)cc1S(=O)(=O)Nc1cccc(C(=O)O)c1 | inactive
Cc1ccc2nc(CC(=O)c3ccc4ccccc4c3)c(=O)[nH]c2c1 | inactive
CCC(c1nnnn1Cc1ccccc1)N(Cc1cc2cc(OC)ccc2[nH]c1=O)CC1CCCO1 (stereo not given) | inactive
CC(C)(O)C#Cc1ccc(C(=O)N2CCC(C(N)=O)(N3CCCCC3)CC2)cc1 | inactive
O=C1CCCc2c1[nH]c1ccc(Br)cc21 | inactive
CCN1CCN(C(=O)c2ccccc2N(C)S(=O)(=O)c2ccc(C)cc2)CC1 | inactive
CC1(C)Cc2c(C#N)c(SCc3nc4ccccc4[nH]3)nc(N3CCOCC3)c2CO1 | inactive
CCOC(=O)Cc1c(C)nc2c(C#N)c(C)nn2c1C | inactive
O=C(CNS(=O)(=O)c1cccc(C(F)(F)F)c1)Nc1ccccc1F | inactive
CC(C)C[C@H](NC(=O)Nc1cccc(C(F)(F)F)c1)C(=O)O | inactive
C=C(Br)CN1CCN(CC(=C)Br)CC1 | inactive
Cc1ccc(CC2CC(=O)N(c3ccc4c(c3)OCCO4)C2=O)cc1 (stereo not given) | inactive
COc1ccc(C2C(C(=O)N3CCN(c4ccc(OC)cc4)CC3)c3ccccc3C(=O)N2C)cc1 (stereo not given) | inactive

Structure (SMILES) | max dye-equivalent concentration
O=C(c1cnccn1)N1CCC2(CCCN(Cc3ccccc3)C2)CC1 | inactive
CC1Cc2ccccc2N1C(=O)CSc1nc2ccccc2o1 (stereo not given) | inactive
CCCC(=O)Nc1nnc(CC(=O)OCC)s1 | inactive
CC(=O)Nc1ccc(S(=O)(=O)N2CCN(CCCOc3cc(C)ccc3C)CC2)cc1 | inactive
CC1=NCCN1S(=O)(=O)c1ccc(Br)c(C)c1 | inactive
Cn1c(=S)c2[nH]c(SCCCc3ccccc3)nc2n(C)c1=O | inactive
O=C(CCCC(=O)N(CC(=O)NC1CCCC1)Cc1ccccc1Cl)Nc1ccccn1 | inactive
CCOC(=O)N1CCN(S(=O)(=O)c2cc(Br)cc3c2N(C(=O)C2CC2)CC3)CC1 | inactive
CCCC1CC(C)(C(=O)Cn2[nH]c(=O)ccc2=O)OC1=O (stereo not given) | inactive
CN(CC(=O)NC1CCCCC1)S(=O)(=O)c1ccc(Br)s1 | inactive
CCC(=O)Nc1ccccc1N1CCN(S(C)(=O)=O)CC1 | inactive
CC1CCCN(C(=O)Cn2c(=O)oc3ccccc32)C1 (stereo not given) | inactive
CCOC(=O)C1=C(CNC2CCCCC2)NC(=O)NC1c1cc(C)ccc1C (stereo not given) | inactive
COc1ccc(CCNC(=O)CN2CCC(n3nnc4cc(F)ccc43)CC2)cc1OC | inactive
Cc1ccc(/C(=C/CN2CCCC2)c2ccccn2)cc1 | inactive
COc1ccc(C)cc1NC(=O)CSc1nc(SC)ns1 | inactive
O=C(Nc1ccon1)c1sc2ccccc2c1Cl | inactive
CCO/C([O-])=N/c1c[n+](N2CCOCC2)no1 | inactive
C[C@H](CCC(=O)O)[C@H]1CC[C@@H]2[C@H]3CC[C@H]4C[C@H](O)CC[C@@]4(C)[C@@H]3CC[C@@]21C | inactive
Cc1ccc2c(c1)c1ncn(CCC3=CCCCC3)c(=O)c1n2C | inactive

Structure (SMILES) | max dye-equivalent concentration
CN(c1ccccc1)c1ccc(/C=c2\s/c(=C(/C#N)C(=O)C(C)(C)C)n(Cc3ccco3)c2=O)cc1 | 36 nM (active)
Cc1cc(=O)n2nc(N3CCCC3C(=O)NCCCN3CC(C)CC(C)C3)sc2n1 (stereo not given) | inactive
Cc1ccccc1N1CC(c2nc3ccccc3[nH]2)CC1=O (stereo not given) | inactive
Cc1cc2nc(-c3ccc(NC(=O)c4cccnc4)cc3)oc2cc1C | inactive
CCC(C(=O)Nc1ncccn1)(C(F)(F)F)C(F)(F)F | inactive
Oc1ccc(Cn2cc[nH]c2=S)cc1 | inactive
O=C(C1CCC(C(=O)N2CCCC2)CC1)N1CCCC1 (stereo not given) | inactive
CCOC(=O)CSc1nncc2ccc(OC)c(OC)c12 | inactive
CC(C)NC(=O)N1CC[C@@]2(CCCN(C(=O)c3cccc(F)c3)C2)C1 | inactive
COCCNC(=O)CN(C(=O)CCC(=O)Nc1cc(C)on1)c1ccc(C)cc1C | inactive
O=C(COC(=O)c1ccc2c(c1)OCCO2)NCc1ccccc1 | inactive
Cn1c(SCC(=O)Nc2cccc(O)c2)nnc1-c1ccc(S(=O)(=O)N2CCOCC2)cc1 | inactive
CCc1ccccc1NC(=O)CSc1nnc([C@@H](NC(=O)OC(C)(C)C)C(C)CC)o1 (stereo not given in full) | inactive
Cc1nc2nc(CSc3nc4ccccc4s3)cc(=O)n2[nH]1 | inactive
C[C@H](NC(=O)OC(C)(C)C)c1nnc(SCC(=O)Nc2ccc(Br)cc2)o1 | inactive
CCOC(=O)N1CCN(C(=O)c2cc3c(ccc4ccccc43)oc2=O)CC1 | inactive
CC(C)C(c1nnnn1CCc1ccccc1)N1CCN(C(=O)c2ccco2)CC1 (stereo not given) | inactive
CC(=O)c1ccc(-n2nnnc2SCC(=O)N2CCN(C(=O)c3ccco3)CC2)cc1 | inactive
O=C(Nc1nc2cc3c(cc2s1)OCCO3)c1cccc(S(=O)(=O)N2CCOCC2)c1 | inactive
Cc1ccc2nc(NCCCNC(=O)c3cnccn3)c(C#N)cc2c1 | inactive

Reference: PubChem BioAssay AID594 (National Center for Advancing Translational Sciences (NCATS), 2007)
